Results as given in publication PMC4336329 (PLoS ONE, 2015).
Out of some 310,000 compounds screened, about 14,000 (4.5%) showed an effect of 50% or more. Effects have a minus sign here. The entries come from a sample that favours strong results as a whole.

The compounds below were run against human ether-à-go-go-related gene (hERG) potassium channel (human, UniProt Q12809) (assay: primary screen, population patch clamp on CHO cells stably expressing hERG; higher = less effect of the substance).
Sequence of human ether-à-go-go-related gene (hERG) potassium channel (Q12809 whole entry, looked up): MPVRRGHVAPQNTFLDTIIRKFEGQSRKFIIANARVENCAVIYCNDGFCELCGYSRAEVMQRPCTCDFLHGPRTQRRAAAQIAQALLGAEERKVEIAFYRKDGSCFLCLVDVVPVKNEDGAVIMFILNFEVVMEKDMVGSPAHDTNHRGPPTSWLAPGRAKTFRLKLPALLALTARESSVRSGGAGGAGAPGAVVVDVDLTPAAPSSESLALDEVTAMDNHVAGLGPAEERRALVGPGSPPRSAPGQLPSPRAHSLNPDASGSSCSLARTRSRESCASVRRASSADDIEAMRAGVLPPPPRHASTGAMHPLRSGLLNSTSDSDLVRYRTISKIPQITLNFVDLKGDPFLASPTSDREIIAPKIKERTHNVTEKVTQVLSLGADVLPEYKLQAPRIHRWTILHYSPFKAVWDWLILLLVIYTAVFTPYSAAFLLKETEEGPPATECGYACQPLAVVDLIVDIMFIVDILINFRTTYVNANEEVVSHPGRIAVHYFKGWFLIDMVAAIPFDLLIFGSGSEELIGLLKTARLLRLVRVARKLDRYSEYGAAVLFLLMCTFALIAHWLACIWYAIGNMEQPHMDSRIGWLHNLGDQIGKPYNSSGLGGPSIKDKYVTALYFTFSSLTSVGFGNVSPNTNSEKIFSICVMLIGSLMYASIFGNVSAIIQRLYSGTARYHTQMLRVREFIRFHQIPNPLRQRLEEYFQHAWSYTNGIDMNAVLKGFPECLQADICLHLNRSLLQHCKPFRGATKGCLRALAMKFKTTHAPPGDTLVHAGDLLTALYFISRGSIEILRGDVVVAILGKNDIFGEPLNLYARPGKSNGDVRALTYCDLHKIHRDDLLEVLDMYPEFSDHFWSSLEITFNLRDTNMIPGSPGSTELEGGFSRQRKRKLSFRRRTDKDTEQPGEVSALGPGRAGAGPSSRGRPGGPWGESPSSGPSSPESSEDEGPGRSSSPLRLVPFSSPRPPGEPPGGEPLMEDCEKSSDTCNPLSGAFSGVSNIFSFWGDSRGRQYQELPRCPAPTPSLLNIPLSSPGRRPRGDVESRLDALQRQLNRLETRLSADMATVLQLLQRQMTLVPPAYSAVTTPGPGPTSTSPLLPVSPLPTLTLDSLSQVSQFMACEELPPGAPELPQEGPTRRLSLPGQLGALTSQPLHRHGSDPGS
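Also: peak tail current of the secondary pulse compared with the same well before compound.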

Row | SMILES | hERG current change (%, negative = inhibition) at 10uM [%]
1 | O=C(NCCCN1CCCC1=O)c1csc2ccccc12 | -28.2
2 | CC(C)=CCCC1=CCC(/C=N/NC(N)=O)C(C)C1 (stereo not shown) | 9
3 | CN1CCN(S(=O)(=O)c2ccc3c4c(cccc24)C(=O)N3)CC1 | -0.59
4 | C/C(=N\NC(=O)Cc1ccc(Cl)c(Cl)c1)c1cccnc1 | -12.9
5 | O=C1c2ccccc2NC2(CCCC2)N1N=C1CCCC1 | -12.2
6 | N#C/C(=C\c1c(N2CCN(c3ccccc3)CC2)nc2ccccn2c1=O)S(=O)(=O)c1ccccc1 | 2.28
7 | CCCCC1C(C#N)=C(C)NC2=C1C(=O)CC(C)(C)C2 (stereo not shown) | -9.68
8 | Cc1ccccc1C(=O)OC1CCN(C)CC1.Cl | 6.06
9 | COC(=O)c1cc(S(=O)(=O)N2CCN(c3ccc([N+](=O)[O-])cc3)CC2)c[nH]1 | -53.9
10 | Cc1ccc(NC(=S)N2CCn3cccc3C2c2cccnc2)cc1 (stereo not shown) | -37.3
11 | O=C(CCCSc1nc2ccccc2[nH]1)NCc1ccc(Cl)cc1 | -62.3
12 | COc1ccc(OC)c(NC(=O)CSc2nnc(CNC(=O)COc3ccc(Cl)cc3)o2)c1 | -60.1
13 | COc1ccc(OCC(O)CN2CCN(Cc3ccc4c(c3)OCO4)CC2)cc1.Cl (stereo not shown) | -47.4
14 | O=C(COc1cccc2cccnc12)NNC(=S)Nc1ccccc1 | -25.8
15 | Cc1cccc(NC(=S)Nc2ccc3cn[nH]c3c2)c1 | 1.96
16 | COc1ccc(N2CCN(C(=O)c3oc4ccccc4c3NC(=O)CCc3cc(OC)no3)CC2)cc1 | -10.4
17 | Cc1cc(Cl)ccc1OCC(=O)NNC(=O)C1CCN(c2ncnc3sc(C)c(C)c23)CC1 | 5.64
18 | CCn1ncc(CN2CCCC(C(=O)Nc3cccc(-c4cc5ccccc5[nH]4)c3)C2)c1C (stereo not shown) | -56.7
19 | CN(CCCC(=O)NCCc1ccccc1)S(=O)(=O)c1ccc([N+](=O)[O-])cc1 | -37.6
20 | CCC(C)NC(=O)C1CCN(S(=O)(=O)N2CCOCC2)CC1 (stereo not shown) | 22.8
21 | CCOc1ccccc1NC(=O)C(c1ccccc1)N1CCN(C(=O)c2ccco2)CC1 (stereo not shown) | -57.7
22 | COCC1CCN(C(=O)c2ccc3oc(Cc4ccccc4)nc3c2)C1 (stereo not shown) | -0.23
23 | O=C(c1cc(F)cc2c1OCOC2)N1CCN(c2ccc(F)cc2)CC1 | -16

Row | SMILES | hERG current change (%, negative = inhibition) at 10uM [%]
24 | O=C(CSC1=NCCN1)Nc1ccccc1[N+](=O)[O-] | 11.2
25 | Cc1ccc2cccnc2c1NC(=S)NC(=O)c1ccccc1 | 17
26 | O=C(Nc1cccc(S(=O)(=O)N2CCOCC2)c1)[C@@H]1CCCN1S(=O)(=O)c1ccc(Cl)cc1 | -62.8
27 | COCCn1cc(C(=O)NCc2ccco2)c2c3ccccc3n(C)c2c1=O | -20.6
28 | CC(OC(=O)C1CCCC1)C(=O)Nc1ncc(Cl)cc1Cl (stereo not shown) | -2.36
29 | Cc1ccc(NS(=O)(=O)c2c(C)noc2C)cc1 | -55.1
30 | CCOC(=O)c1c(-c2ccccc2)oc2ccc(O)c(CN3CCN(C)CC3)c12 | -23.5
31 | CCC1CCC(N2CCN(c3ccc(F)cc3)CC2)CC1 (stereo not shown) | -52.1
32 | O=C(Nc1ccc(Cc2ccncc2)cc1)c1cc(F)c(F)cc1Cl | -71.2
33 | CCN(C(=O)COC(=O)CNC(=O)c1ccc(C)s1)c1ccccc1 | 16.5
34 | COc1ccc(N2CC(C(=O)Nc3c4c(nn3-c3ccc(OC)cc3)CS(=O)(=O)C4)CC2=O)cc1 (stereo not shown) | 21.4
35 | COc1ccc(CCC(=O)Nc2ccc3c(c2)OCO3)cc1 | 2.6
36 | O=c1c2ccccc2nc(-c2ccc(-c3ccccc3)cc2)n1-c1ccncc1 | -42.9
37 | CC1=C(C(=O)OCC2CCCO2)C(c2ccccc2)C2=C(CCCC2=O)N1 (stereo not shown) | 11.2
38 | N#Cc1ccc(OCC(O)CN2CCN(C(c3ccccc3)c3ccccc3)CC2)cc1 (stereo not shown) | -72.1
39 | CC(NC(=O)CCNC(=O)c1ccco1)c1ccc(F)cc1 (stereo not shown) | 12.3
40 | Cc1ccc(C(=O)NCc2n[nH]c(=S)n2-c2ccccc2)cc1[N+](=O)[O-] | 7.76
41 | CC1CN(CCOc2ccccc2-c2ccccc2)CC(C)O1.O=C(O)C(=O)O (stereo not shown) | -9.99
42 | Cc1ccc(NC(=O)CCNS(=O)(=O)c2ccc3[nH]c(=O)oc3c2)cc1C | 9.43
43 | CCOc1ccc(CC(=O)NC2CCN(Cc3ccccc3)CC2)cc1 | -6.23
44 | CN(C)CCN1C(=O)C(O)=C(C(=O)c2ccco2)C1c1ccccc1F (stereo not shown) | 11.9
45 | CCOC(=O)C(=O)N(Nc1ccccc1C)c1ccccc1C | -14.3
46 | Nn1c(SCC(=O)NC(=O)Nc2ccc3c(c2)OCCO3)nnc1C1CC1 | 14.3
